40 compounds from PubChem BioAssay AID2568 (National Center for Advancing Translational Sciences (NCATS), 2010) can be followed below.

Results filed as inconclusive are left out. The source made the active and inactive calls. Calls come from the whole dose curve.

This experiment deals with Neuropeptide S receptor (Homo sapiens) (UniProt Q6W5P4). The experiment is described as follows: Confirmation Concentration-Response Assay for Antagonists of the Neuropeptide S Receptor: cAMP Signal Transduction, SAR for Probe. Conditions: CHO-NPSR cells, cAMP TR-FRET, antagonist mode; series mostly up to 47.8 µM; activity change, negative = inhibition: at the top concentration. The source says: NIH Chemical Genomics Center [NCGC] NIH Molecular Libraries Probe Production centers Network [MLPCN] MLPCN Grant: X01-DA026210-01 Assay Submitter (PI): Heilig, Markus Alexander NCGC Assay Overview: Neuropeptide S receptor (NPSR), previously known as GPR154, is a recently de-orphanized G protein coupled receptor. Its endogenous ligand is the 20 amino acids peptide Neuropeptide S (NPS). […] NPS and its receptor are found in various tissues. Specifically they are highly expressed in brain areas that have been implicated in modulation of arousal, stress and anxiety. Central administration of NPS in mice produces an unusual profile of activity by inducing wakefulness and arousal, while at the same time suppressing anxiety. Therefore, NPSR may represent a novel drug target for the treatment of sleep and anxiety disorders. To identify NPSR antagonists, we developed a cell-based cAMP assay. NPS can stimulate the production of cAMP in Chinese hamster ovary cells stably expressing NPS receptor. This change in intracellular cAMP level can be detected by a homogeneous LANCE cAMP assay based on the TR-FRET (time resolved fluorescence resonance energy transfer) between a europium-labeled cAMP tracer complex and a cAMP-specific antibody labeled with Alexa Fluor 647. The europium-labeled cAMP tracer complex is formed by the tight interaction between Biotin-cAMP (b-cAMP) and streptavidin labeled with Europium-W8044 chelate (Eu-SA). Light pulse at 320 nm excites the europium of the cAMP tracer and the energy emitted is transferred to the Alexa molecule bound to the cAMP antibody, generating a TR-FRET signal at 665 nm. Residual energy from the europium will produce a light at 620 nm. The native unlabeled cAMP from cell lysates competes with the europium-cAMP tracer for antibody binding and reversely reduces the emission signal of Alexa by interrupting FRET between the two labeled molecules. Both emission signals from the FRET donor (620 nm) and the acceptor (665 nm) can be detected by a plate reader in the TRF mode. Expression of result in fluorescence ratio (665 nm/620 nm) helps to normalize differences due to cell density and reagent dispensing. This assay was successfully optimized to a 1536-well plate format. Select compounds from the primary screen (AID 1461) were chosen for confirmation based on potency, efficacy, SAR, and activity across other assays in PubChem and at NCGC. Other compounds are analogs of active compounds from the primary screen.
Chain of Neuropeptide S receptor (Homo sapiens) (Q6W5P4 whole entry, looked up): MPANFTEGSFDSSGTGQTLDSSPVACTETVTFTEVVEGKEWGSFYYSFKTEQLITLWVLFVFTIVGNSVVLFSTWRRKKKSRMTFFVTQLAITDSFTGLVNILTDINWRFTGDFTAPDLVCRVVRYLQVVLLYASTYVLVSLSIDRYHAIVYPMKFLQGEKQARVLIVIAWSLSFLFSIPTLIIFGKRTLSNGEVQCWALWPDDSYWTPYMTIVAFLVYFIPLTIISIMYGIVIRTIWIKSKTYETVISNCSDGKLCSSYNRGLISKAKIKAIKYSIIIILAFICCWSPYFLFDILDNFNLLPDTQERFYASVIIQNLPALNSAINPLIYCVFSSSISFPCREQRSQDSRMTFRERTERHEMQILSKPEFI
NCGC Assay Protocol Summary: A Chinese hamster ovary (CHO) cell line stably expressing the NPS receptor (CHO-NPSR) was obtained from Dr. Heilig lab at NIAAA and maintained in F-12 Kaighn's media (Invitrogen, Carlsbad, CA, 21127) supplemented with 10 % FBS, 100 units/ml penicillin, 100 ug/ml streptomycin and 250 ug/ml geneticin at 37C, 5% CO2 in a humidified atmosphere. Before the assay, aliquots of cells were frozen and stored at -135C. The assay was performed in 1536-well format. Data are reported for both the ratio of the two emission wavelengths, and also for the component 'donor' channel, Em2=620. […] IC50 values were determined from concentration-response data modeled with the standard Hill equation. NPS 1536-well assay protocol: (1) Fresh or frozen CHO-NPSR cells were suspended in F-12 Kaighn's media supplemented with 10 % FBS, 100 units/ml penicillin and 100 ug/ml streptomycin. Cells were plated at 4 ul/well (1200 cells) to white, tissue culture treated 1536-well plates, and then cultured at 37C, 5 % CO2 for 16 to 30 hours. (2) Add 23 nl/well of compound in DMSO solution. The final titration for each compound was between 0.6 nM and 46 uM. (3) Add 1 ul of stimulation reagent (1X HBSS buffer, 5 mM HEPES, 0.1% BSA, 500 uM RO-201724 (Sigma-Aldrich, B8279), 1.5% Alexa 647-labeled anti-cAMP antibody (from Perkin Elmer), 100 nM NPS) (4) Incubation at 37C, 5 % CO2 for 60 min. (5) Add 1 ul/well detection reagent. […]
For `Cc1c(C(O)(c2ccccc2)c2ccccc2)[n+]2ccccc2n1C`, the “activity change, negative = inhibition” value was -2.91% (inactive).

Consider `COc1ccc(C2c3c(n(Cc4ccccc4)cnc3=N)Oc3ccc4ccccc4c32)cc1OC` (stereo not given), for which the Potency is 48.7 µM (active).

Take `CCOC(=O)c1ccc(-n2cnc3c(c2=N)C(c2cccc(OC)c2)c2c(ccc4ccccc24)O3)cc1` (stereo not given): the Potency is 15.4 µM (active).

Turning to `COc1ccc2c(c1)Oc1ncn(CCN3CCOCC3)c(=N)c1C2c1ccc(OC)c(OC)c1` (stereo not given), the Potency is 19.4 µM (active).

Take `O=C(NCc1ccc(F)cc1)n1c(-c2ccccc2)c(P(=S)(c2ccccc2)c2ccccc2)c2ccccc21`: the “activity change, negative = inhibition” value is -26.1% (inactive).

For `Cn1cc(P(=O)(c2ccccc2)c2ccccc2)c2ccccc21`, the “activity change, negative = inhibition” value is -17.1% (inactive).

For `COc1cccc(C2c3c(ncn(-c4ccc(F)cc4)c3=N)Oc3ccc4ccccc4c32)c1` (stereo not given), the Potency was 15.4 µM (active).

With `COc1ccc(C2c3c(N)nc(CCc4ccccc4)nc3Oc3ccc4ccccc4c32)cc1OC` (stereo not given), the Potency is 48.7 µM (active).

Take `COc1cccc(C2c3c(ncn(-c4ccccc4OC)c3=N)Oc3ccc4ccccc4c32)c1` (stereo not given): the Potency was 6.14 µM (active).

As to `COc1cccc(C2c3c(ncn(-c4ccc(C)cc4)c3=N)Oc3ccc4ccccc4c32)c1` (stereo not given), the Potency is 12.2 µM (active).

Turning to `Cc1c(P(=S)(c2ccccc2)c2ccccc2)c2ccccc2n1Cc1ccccc1`, the “activity change, negative = inhibition” value was -21.2% (inactive).

For `COc1ccc(-n2cnc3c(c2=N)C(c2cccc(OC)c2)c2c(ccc4ccccc24)O3)cc1` (stereo not given), the Potency was 9.72 µM (active).

In the case of `O=C1OC(c2ccccc2)(c2ccccc2)N2CCN(C(=O)NCc3ccc(F)cc3)CC12` (stereo not given), the Potency was 1.94 µM (active).

For the compound `O=C(NCc1ccccc1)n1cc(P(=S)(c2ccccc2)c2ccccc2)c2ccccc21`, the “activity change, negative = inhibition” value was -17.7% (inactive).

`COc1cccc(C2c3c(ncn(-c4ccc(C#N)cc4)c3=N)Oc3ccc4ccccc4c32)c1` (stereo not given): the Potency was 15.4 µM (active).

On to `O=P(c1ccccc1)(c1ccccc1)c1cnc2ccccn12`, for which the “activity change, negative = inhibition” value is -17.1% (inactive).

Take `COc1cccc(C2c3c(ncn(-c4ccccc4-c4ccccc4)c3=N)Oc3ccc4ccccc4c32)c1` (stereo not given): the Potency is 38.7 µM (active).

For the compound `COc1cccc(C2c3c(ncn(-c4ccncc4)c3=N)Oc3ccc4ccccc4c32)c1` (stereo not given), the Potency was 19.4 µM (active).

For `COc1ccc(C2c3c(nc(Cc4ccccc4)[nH]c3=O)Oc3ccc4ccccc4c32)cc1OC` (stereo not given), the “activity change, negative = inhibition” value is -20.3% (inactive).

Regarding `COc1cccc(C2c3c(ncn(-c4ccccc4C(C)(C)C)c3=N)Oc3ccc4ccccc4c32)c1` (stereo not given), the Potency was 12.2 µM (active).

As to `COc1cccc(C2c3c(ncn(-c4cccc(F)c4)c3=N)Oc3ccc4ccccc4c32)c1` (stereo not given), the Potency is 3.87 µM (active).

Consider `COc1cccc(C2c3c(ncn(-c4ccccc4C)c3=N)Oc3ccc4ccccc4c32)c1` (stereo not given), for which the Potency was 9.72 µM (active).

Regarding `COc1cccc(C2c3c(ncn(-c4ccccc4SC)c3=N)Oc3ccc4ccccc4c32)c1` (stereo not given), the Potency was 7.72 µM (active).

For the compound `Cc1c(P(=S)(c2ccccc2)c2ccccc2)c2ccccc2n1C(=O)NCc1ccccc1`, the Potency is 31.5 µM (active).

Regarding `Cc1c(P(=O)(c2ccccc2)c2ccccc2)c2ccccc2n1C`, the “activity change, negative = inhibition” value is -18.1% (inactive).

Regarding `OC(c1ccccc1)(c1ccccc1)c1cnc2ccccn12`, the “activity change, negative = inhibition” value is -18.7% (inactive).

With `COc1ccc(C2c3c(ncn(CCc4ccccc4)c3=N)Oc3ccc4ccccc4c32)cc1OC` (stereo not given), the Potency is 24.4 µM (active).

As to `COc1cccc(C2c3c(ncn(-c4ccc5c(c4)OCO5)c3=N)Oc3ccc4ccccc4c32)c1` (stereo not given), the Potency is 6.14 µM (active).

For the compound `COc1ccc(C2c3c(nc(CCCc4ccccc4)[nH]c3=O)Oc3ccc4ccccc4c32)cc1OC` (stereo not given), the “activity change, negative = inhibition” value was -18.2% (inactive).

With `COc1cccc(C2c3c(ncn(-c4ccc(NC(C)=O)cc4)c3=N)Oc3ccc4ccccc4c32)c1` (stereo not given), the Potency is 19.4 µM (active).

Consider `COc1ccc(C2c3c(ncn(Cc4ccccc4)c3=N)Oc3ccc4ccccc4c32)cc1OC` (stereo not given), for which the Potency was 19.4 µM (active).

For `COc1cccc(C2c3c(ncn(-c4cccc(C#N)c4)c3=N)Oc3ccc4ccccc4c32)c1` (stereo not given), the Potency is 19.4 µM (active).

Consider `Cc1nc2ccccn2c1P(=O)(c1ccccc1)c1ccccc1`, for which the “activity change, negative = inhibition” value was -20.8% (inactive).

For `COc1ccc(C2c3ccc4ccccc4c3Oc3ncn(CCN4CCOCC4)c(=N)c32)cc1OC` (stereo not given), the Potency was 48.7 µM (active).

As to `Cc1c(P(=S)(c2ccccc2)c2ccccc2)c2ccccc2n1C(=O)NCc1ccc(F)cc1`, the Potency was 31.5 µM (active).

As for `Cc1c(P(=S)(c2ccccc2)c2ccccc2)c2ccccc2n1CCCc1ccccc1`, the “activity change, negative = inhibition” value is -6.79% (inactive).

As for `COc1cccc(C2c3c(ncn(-c4cccc(OC)c4)c3=N)Oc3ccc4ccccc4c32)c1` (stereo not given), the Potency is 9.72 µM (active).

As to `COc1cccc(C2c3c(ncn(-c4ccccc4Br)c3=N)Oc3ccc4ccccc4c32)c1` (stereo not given), the Potency was 12.2 µM (active).

As for `COc1cccc(C2c3c(ncn(-c4ccccc4Cl)c3=N)Oc3ccc4ccccc4c32)c1` (stereo not given), the Potency was 12.2 µM (active).

Consider `COc1cccc(C2c3c(ncn(-c4ccccn4)c3=N)Oc3ccc4ccccc4c32)c1` (stereo not given), for which the Potency is 30.7 µM (active).
